Results on 56 compounds are retold here after PubChem BioAssay AID624125 (The Scripps Research Institute Molecular Screening Center, 2012).

The campaign covered roughly 360,000 compounds. About 2,600 (0.72%) were called active. The list comes from a sample in which actives are over-represented; it also holds similar structures and randomly drawn compounds. A number with no mark means an inactive call.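 The calls were made as follows: active = inhibition above its plate's cutoff, the mean inhibition of sample wells plus 3 SD (cut at about 27% in these data); inactive = the rest.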

Muscarinic acetylcholine receptor M4 (Homo sapiens), sequence (P08173 whole entry, looked up): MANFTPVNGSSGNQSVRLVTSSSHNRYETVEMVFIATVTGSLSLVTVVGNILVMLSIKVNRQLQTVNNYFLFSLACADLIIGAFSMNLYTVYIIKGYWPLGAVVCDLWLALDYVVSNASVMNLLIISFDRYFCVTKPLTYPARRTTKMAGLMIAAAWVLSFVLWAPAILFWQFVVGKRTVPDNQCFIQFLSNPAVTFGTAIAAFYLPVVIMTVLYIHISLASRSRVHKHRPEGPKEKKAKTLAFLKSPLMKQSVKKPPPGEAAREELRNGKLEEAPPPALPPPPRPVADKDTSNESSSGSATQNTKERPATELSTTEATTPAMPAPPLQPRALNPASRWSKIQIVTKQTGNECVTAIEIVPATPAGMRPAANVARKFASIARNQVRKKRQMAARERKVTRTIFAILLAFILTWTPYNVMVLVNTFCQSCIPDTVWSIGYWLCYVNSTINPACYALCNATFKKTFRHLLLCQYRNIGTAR

This assay addresses Muscarinic acetylcholine receptor M4 (Homo sapiens) (UniProt P08173). The assay is described as follows: CHRM4 blockers of acetylcholine calcium response – CHO cells, Fluo-8 calcium fluorescence, primary screen (AID 624125).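 Also: 0% = acetylcholine EC80 with DMSO and 100% = DMSO without agonist.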 To be noted: CHO-hM4 cells, ACh EC80, Fluo-8 calcium fluorescence; at 3 µM; active compounds read high.
Turning to `OCC1(CCc2ccccc2)CCN(Cc2ccc3nsnc3c2)CC1`, the inhibition (in general, the change of the read-out against control, counted positive when it falls) is 8.32%.

As to `CCOc1cc(NC(=O)c2ccccc2C(=O)O)c(OCC)cc1NC(=O)c1ccccc1F`, the inhibition was -12.1%.

As to `O=C(NCc1ccc2c(c1)OCO2)C1CCCN(S(=O)(=O)c2cccs2)C1` (stereo unspecified), the inhibition was -10.7%.

Take `CCCOc1ccc(F)cc1-c1cc(C(=O)Nc2ccc(F)cc2)[nH]n1`: the inhibition was -2.62%.

In the case of `C[N+]1(CC(O)COc2ccccc2)CCN(C(=O)c2ccc([N+](=O)[O-])cc2)CC1` (stereo unspecified), the inhibition is -5.14%.

As for `CCC(C(=O)Nc1ccc(C(C)C)cc1)c1ccccc1` (stereo unspecified), the inhibition is 23.7%.

As for `CCC(CC)C(C(=O)NC1CCCC1)N1CCN(c2cc(C)nc3ccccc23)CC1` (stereo unspecified), the inhibition is -16.6%.

As to `CC(=O)N1CCc2c(sc(NC(=O)CCS(=O)(=O)c3ccc(C)cc3)c2C(N)=O)C1`, the inhibition was -0.18%.

Regarding `O=C(Cc1csc(Nc2nc(=S)[nH]c3ccccc23)n1)NCCCN1CCN(c2cccc(Cl)c2)CC1`, the inhibition is 32.6% (active).

For `Nc1ccc(SCCN2C(=O)c3ccccc3C2=O)cc1`, the inhibition is 2.61%.

Regarding `Cc1nc2ccc(C(=O)N(C)CC3CCCN(CCc4ccc(Cl)cc4)C3)cc2[nH]1` (stereo unspecified), the inhibition was 19.4%.

Consider `Cc1ccc(S(=O)(=O)N2CCCC(C(=O)N3CCN(C)CC3)C2)cc1` (stereo unspecified), for which the inhibition was 11.1%.

Regarding `O=C(COC(=O)c1ccc(S(=O)(=O)Nc2ccccc2)cc1)NCC1CCCO1` (stereo unspecified), the inhibition is 0.71%.

`COc1cc(NC(=O)COC(=O)CSc2ccc3ccccc3c2)c(C)cc1[N+](=O)[O-]`: the inhibition is -8.64%.

Regarding `Cn1cnnc1Sc1ccc(CN2CCN(C3CCCC3)C(CCO)C2)o1` (stereo unspecified), the inhibition was 42.6% (active).

Take `O=C1NC(=O)C(c2ccc(Cl)cc2)N1` (stereo unspecified): the inhibition is -2.3%.

With `CCc1ccc(CN(C)C(C)C(=O)Nc2ccc(S(=O)(=O)N3CCCC3)cc2)cc1` (stereo unspecified), the inhibition was 26.6% (active).

On to `Cc1ccc(NC(=O)COC(=O)C2C3CC4OC(=O)C2C4C3)cc1Cl` (stereo unspecified), for which the inhibition was 15.9%.

`CC(C)c1cc(C(=O)N/N=C/c2ccoc2)c(O)c(C(C)C)c1`: the inhibition is 5.01%.

For the compound `Cn1nccc1C(=O)NC1CCCc2c1cnn2-c1ccc(F)cc1F` (stereo unspecified), the inhibition is 4.7%.

With `Cc1cccc(CSc2ccc(-c3cccs3)nn2)c1`, the inhibition is -4.51%.

Take `CCC(Sc1nncn1C)C(=O)Nc1nnc(-c2ccc(Cl)cc2)s1` (stereo unspecified): the inhibition is -32.3%.

As to `CCN(CC)c1ccc(NC(=O)c2ccc(Cl)nc2)cc1`, the inhibition was 1.79%.

`COc1cccc(/C=N/Nc2cc(C)nc(-c3ccccc3O)n2)c1O`: the inhibition is 28.3% (active).

As for `CCOC(=O)[C@]12CCCC=C1N(CCC1=CCCCC1)C(=O)[C@H](CC(=O)NCCCOC)C2`, the inhibition is -3.81%.

With `CC(C)CNC(=S)NC(=O)c1ccc(Cl)cc1`, the inhibition was -0.83%.

For the compound `CCOC(=O)c1nnn(-c2nonc2-n2cccc2)c1CN1CCC(C(=O)OCC)CC1`, the inhibition is 0.5%.

As to `CCc1nc2c(OCCOc3ccc(F)cc3)cccn2c1N(C)C(=O)c1ccccc1F`, the inhibition is 1.61%.

Turning to `Nc1cc2c(cc1Br)-c1ccc(F)cc1C2=O`, the inhibition was -3.7%.

`C[C@H]1CN([C@@H](C)CO)C(=O)Cc2cc(NC(=O)Cc3ccccc3)ccc2O[C@H]1CN(C)S(=O)(=O)c1cccs1`: the inhibition is 35.1% (active).

On to `O=C(CN1CCc2ccccc21)NC(c1ccccc1)c1ccccc1`, for which the inhibition was -1.96%.

With `Cc1ccc(NC(=O)C(C)OC(=O)Cc2c[nH]c3ccccc23)cc1S(=O)(=O)N1CCOCC1` (stereo unspecified), the inhibition is -17.2%.

For the compound `CCOC(=O)C1Nc2ccc(C(F)(F)F)cc2C2C=CCC12` (stereo unspecified), the inhibition was -1.13%.

As to `CCOC(=O)N(Cc1ccccc1)C1CC1`, the inhibition was 2.24%.

In the case of `COc1nnc(-c2ccc(C)c(S(=O)(=O)N(C)C)c2)c2ccccc12`, the inhibition was 2.31%.

As for `CC(C)(C)C(=O)COC(=O)c1cc(S(=O)(=O)N2CCCCC2)ccc1N1CCOCC1`, the inhibition was -6.6%.

For the compound `CCCCCC(O)(CCN1CCCCC1)c1ccccc1` (stereo unspecified), the inhibition is 98.9% (active).

As for `C=CCn1cc(Cl)cc(C(=O)Nc2ccccc2)c1=O`, the inhibition was 1.16%.

Regarding `Nc1c(C(=O)c2cccs2)sc2nsc(SCCN3CCCCC3)c12`, the inhibition was 42% (active).

Regarding `CCC1C=C(c2ccccc2)C=CN=C1N(CC)CC` (stereo unspecified), the inhibition is 35% (active).

Take `O=C(CSc1ccc(-c2ccc(-n3cccn3)cc2)nn1)Nc1ccc([N+](=O)[O-])cc1`: the inhibition was 101% (active).

On to `C=CCNC(=S)/N=c1/ccccn1Cc1ccccc1`, for which the inhibition is 11.8%.

For `C=CCC(NC(=O)Cc1ccccc1)C(=O)NCCC` (stereo unspecified), the inhibition was 0.03%.

Turning to `NC1=NC(=O)S/C1=C\c1ccc(O)cc1`, the inhibition is 0.37%.

Regarding `CSCCC1NC(=O)N(CC(=O)Nc2cccc(S(=O)(=O)N3CCCCCC3)c2)C1=O` (stereo unspecified), the inhibition was -15.2%.

`CC(=O)c1c(C)[nH]c(C(=O)COC(=O)c2cccc(S(=O)(=O)N(C)c3ccccc3)c2)c1C`: the inhibition is 54.5% (active).

Consider `C=CCn1c(N)cc(=O)nc1SCC(=O)Nc1cccc2ccccc12`, for which the inhibition was 0.21%.

As to `CN1/C(=C\C=C2\N=C(c3ccc(F)cc3)OC2=O)C(C)(C)c2ccccc21`, the inhibition is 50.7% (active).

In the case of `CC(C)NC(=O)C1(C)CCCCN1Cc1cccc(C(F)(F)F)c1` (stereo unspecified), the inhibition is -7.19%.

Regarding `COc1cc(-c2noc(C3CCCN(S(=O)(=O)c4cccc(Cl)c4)C3)n2)cc(OC)c1OC` (stereo unspecified), the inhibition is 30.5% (active).

As to `N=c1c2c3c(sc2nc2n1CCCCC2)CCCC3`, the inhibition was 46.3% (active).

Take `Cc1cc(=O)oc2cc(NC(=O)C3CC(=O)N(Cc4ccccc4)C3)ccc12` (stereo unspecified): the inhibition is -0.59%.

As to `CC(C)Nc1nnc(SC(C)C(=O)N(C)C2CCCCC2)s1` (stereo unspecified), the inhibition was 3.18%.

On to `CCS(=O)(=O)N1CCCC(C(=O)NCCCN(C)Cc2ccccc2)C1` (stereo unspecified), for which the inhibition was 6.16%.

Consider `CN(Cc1ccc(F)cc1Cl)S(=O)(=O)c1cccs1`, for which the inhibition was -1.2%.

As for `Cc1ccc(C)c(NC(=O)C(OC(=O)c2ccc(C)s2)c2ccccc2)c1` (stereo unspecified), the inhibition was -13.1%.
